Sampled rows, rich in hits. Any-hit rate of the full collection: about 18%.
IL-1B inflam inh – qHTS for Inhibitors of Inflammasome Signaling: IL-1-beta AlphaLISA Primary Screen. activity change, % at 57.5 µM. THP-1 LPS/ATP IL-1B secretion, AlphaLISA, 16 h; active compounds read low. actives 4.7% (n = 360,000); in the data active = activity change below about -50%; inconclusive = mostly about -30% to -49%
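THP-1 cells pretreated 1 hr with compounds (up to 57.5 uM final), then stimulated with LPS (250 ng/mL final) plus ATP (1.25 mM final); secreted IL-1B measured by AlphaLISA after 16 hr, decreased signal indicating inhibition.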
TDP1 block – qHTS Assay for Inhibitors of Tyrosyl-DNA Phosphodiesterase (TDP1); Tyrosyl-DNA phosphodiesterase 1 (Homo sapiens), Q9NUW8; Potency, µM (titrated, usually from 130 µM), most hits filed as inhibitors; recombinant TDP1, AlphaScreen DNA substrate cleavage; actives 0.28% (n = 350,000); note: nearly all actives have a fitted effect of over 40% in size
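Recombinant human Tdp1 (E. coli-expressed, 1 nM final) preincubated with compounds 15 min at room temperature, then 5'-biotin/3'-phosphotyrosine-FITC DNA substrate (15 nM final) added for 5 min. AlphaScreen beads (10 ug/ml final) added 10 min; cleavage lowers signal.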
CtBP-E1A blk – qHTS Assay for Inhibitors of the CtBP/E1A Interaction | CtBP / adenovirus E1A interaction (AlphaScreen) | AlphaScreen GST-E1A/His-CtBP binding, 1536-well; active compounds read low | activity change, % (concentration not given with the values) | actives 0.49% (n = 340,000) | AID 651724, 2012; in the data active = activity change below about -65%; inconclusive = mostly about -30% to -63%
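Homogeneous bead-based format: GST-tagged E1A captured on glutathione donor beads, His-tagged CtBP on nickel acceptor beads; compounds precede bead addition by 2 h at 37 °C.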
Six1-Eya2 blk – qHTS Assay for Inhibitors of the Six1/Eya2 Interaction; Homeobox protein SIX1 (Homo sapiens) + Protein phosphatase EYA2 (Homo sapiens), …; AlphaScreen GST-Six1/His-Eya2 binding, biochemical; active compounds read low; activity change, % (test concentration not listed); actives 0.56% (n = 360,000); in the data active = activity change below about -65%; inconclusive = mostly about -30% to -63%
Target sequence (O00167 whole entry, looked up): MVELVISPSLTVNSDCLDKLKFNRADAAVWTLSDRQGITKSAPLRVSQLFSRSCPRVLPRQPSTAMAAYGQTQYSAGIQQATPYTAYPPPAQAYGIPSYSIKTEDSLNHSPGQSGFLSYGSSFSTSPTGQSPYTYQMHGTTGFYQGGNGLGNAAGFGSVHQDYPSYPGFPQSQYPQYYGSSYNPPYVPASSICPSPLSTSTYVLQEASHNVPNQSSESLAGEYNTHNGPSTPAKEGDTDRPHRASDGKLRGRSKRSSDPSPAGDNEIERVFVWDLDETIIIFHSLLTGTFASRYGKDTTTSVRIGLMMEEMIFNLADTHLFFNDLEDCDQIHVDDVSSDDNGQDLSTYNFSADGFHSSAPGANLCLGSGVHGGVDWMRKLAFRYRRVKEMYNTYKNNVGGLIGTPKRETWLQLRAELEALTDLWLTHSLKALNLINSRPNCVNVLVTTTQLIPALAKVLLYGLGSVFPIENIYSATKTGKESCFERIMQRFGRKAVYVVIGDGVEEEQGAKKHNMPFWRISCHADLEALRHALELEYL
Target sequence (Q15475 whole entry, looked up): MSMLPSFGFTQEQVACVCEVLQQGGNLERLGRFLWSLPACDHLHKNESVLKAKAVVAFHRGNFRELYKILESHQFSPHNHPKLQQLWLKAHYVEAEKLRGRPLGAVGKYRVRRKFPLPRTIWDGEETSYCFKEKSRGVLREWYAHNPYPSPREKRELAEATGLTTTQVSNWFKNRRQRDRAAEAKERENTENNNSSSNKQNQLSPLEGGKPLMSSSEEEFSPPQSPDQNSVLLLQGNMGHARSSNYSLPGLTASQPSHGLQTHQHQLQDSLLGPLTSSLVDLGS
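Homogeneous AlphaScreen proximity assay pairing GST-Six1 with His-tagged Eya2 (added as 5X mix: 250 nM and 500 nM) in 50 mM Tris pH 8.0, 300 mM NaCl, 1 mM TCEP. Glutathione donor and nickel acceptor beads; 1 h, 37 °C, dark.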
TDP1 cell CPT – qHTS for Inhibitors of human tyrosyl-DNA phosphodiesterase 1 (TDP1): qHTS in cells in presence of CPT | chicken DT40 Tdp1-/-;hTDP1 cells + 20 nM CPT, ATP luminescence, 48 h | AID 686979, 2013 | actives 12% (n = 420,000) | Potency, µM (titrated, usually from 46.2 µM), most hits filed as inhibitors; note: nearly all actives have a fitted effect of over 55% in size
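Chicken DT40 Tdp1-/- cells complemented with human TDP1, 400 cells/well, exposed to compounds plus 20 nM camptothecin for at least 48 h at 37 C; viability read as ATP content by CellTiter-Glo luminescence.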
TDP1 cell noCPT – qHTS for Inhibitors of human tyrosyl-DNA phosphodiesterase 1 (TDP1): qHTS in cells in absence of CPT | AID 686978, 2013 | actives 15% (n = 420,000) | Potency, µM (top dose mostly 46.2 µM), usual class: inhibitors | DT40 Tdp1-/- hTDP1 cells, no CPT, ATP luminescence, 48 h; note: nearly all actives have a fitted effect of over 55% in size
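No-CPT arm: Tdp1-/-;hTDP1 DT40 cells (400/well) plus compounds, incubated ≥48 hr at 37 °C. Readout CellTiter-Glo luminescence.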
Hits are given with their value; - = inactive; ? = inconclusive; . = not tested or not shown. Unless noted, calls come from the whole dose curve; as a rule, active = well fitted curve in the direction sought with a large enough effect; inconclusive = small, poorly fitted or top-dose-only effect, or another doubt; inactive = no such curve, though single readings can be large; an effect the other way counts as inactive or inconclusive.

SMILES	IL-1B inflam inh	TDP1 block	CtBP-E1A blk	Six1-Eya2 blk	TDP1 cell CPT	TDP1 cell noCPT
COC(=O)[C@@]1(Cc2ccc(F)cc2)[C@H]2c3cc(C(=O)N4CCCC4)n(Cc4ccccc4)c3C[C@H]2CN1C(=O)c1ccccc1	-50.8	-	-	-	?	23.1µM
COc1cc(C(CC(=O)Nc2ccc(C)c(F)c2)N2Cc3ccccc3C2=O)cc(OC)c1OC (stereo not drawn)	.	-	.	.	-	-
CN(C)c1cccc(C(=O)Nc2nnc(Cc3ccccc3)s2)c1	-	-	-	-	?	?
OCCN1CCN(C2Cc3cc(Cl)ccc3Sc3ccc(Cl)cc32)CC1 (stereo not drawn) (tested in a mixture with another compound)	-98	-	-	-	23µM	?
CC(C)c1ccc(N(C(=O)c2cc3ccccc3oc2=O)C2C=CS(=O)(=O)C2)cc1 (stereo not drawn)	-	-	-	-	?	13µM
Cc1ccc(CCNC(=O)c2ccc3c(c2)N(Cc2ccccc2F)C(=O)c2ccccc2S3=O)cc1 (stereo not drawn)	.	-	.	.	?	?
CNc1ccccc1C(=O)OC(C)C(=O)Nc1ccc(S(=O)(=O)N2CCCC2)cc1 (stereo not drawn)	-	-	-	-	?	?
CCn1c(SCC(=O)Nc2nonc2C)nnc1-c1ccoc1C	-	-	-	-	-	-
CC1CC(=O)N(c2ccc(C(C)C)cc2)C(=O)C1	-	.	.	-	-	-
COc1cc(C(CC(=O)N2CCCC2)c2c(OC)cc(OC)c3c(-c4ccccc4)cc(=O)oc23)cc(OC)c1OC (stereo not drawn)	?	-	-	-	?	?
CCOc1ccc(NC(=O)CC2Nc3ccccc3NC2=O)cc1 (stereo not drawn)	-	-	-	-	-	-
Cc1cc(SCC(=O)NN)c2cc(Br)ccc2n1	-92.4	-	-	-	?	?
Cc1ccccc1C(=O)Nc1c2c(nn1C(C)(C)C)CS(=O)(=O)C2	-	-	-	-	-	-
COc1ccccc1CNC(=O)C1(C)CCN1Cc1ccc(OC(F)(F)F)cc1 (stereo not drawn)	-	.	-	-	16µM	?
COCCn1c(C)cc(O)c(C(c2ccc(OC)cc2)N2CCN(c3ccccc3)CC2)c1=O (stereo not drawn)	.	-	.	.	-	-
Cc1cccc(C(=O)O[C@H]2[C@H](Cc3ccccc3)NS(=O)(=O)[C@H]3CC4C=C[C@]23O4)c1	-	-	-	-	?	?
C=CCNC(=S)Nc1nc2c(cc1C(=O)OCC)CCCC2	-	-	-	-	?	23µM
Cc1ccc(C2=[N+]([O-])C(C)(C)CC2)cc1	-	-	-	-	-	-
CC(=O)N(CCc1ccccc1)Cc1cc2cc(C)ccc2[nH]c1=O	-	.	-	-	-	-
CCOC(=O)/C(=N\Nc1ncnc2ccccc12)c1ccc(OC)cc1	-	-	-	-	-	-
c1ccc(-c2nc3ccccc3n2C(c2ccccc2)c2nc3ccccc3[nH]2)cc1 (stereo not drawn)	-	.	-	-	?	?
O=C(NCCN1C(=O)S/C(=C\c2ccccc2)C1=O)c1cc(S(=O)(=O)N2CCOCC2)c(Cl)cc1Cl	-	-	-	-	21µM	4.1µM
Cc1ccc(Cl)cc1-c1cc(C(=O)Nc2ccc(F)cc2)[nH]n1	-60	.	-	-	23µM	21µM
COc1ccc(CCNC(=O)Nc2ccccc2[N+](=O)[O-])cc1	-	-	-	-	-	?
O=S1(=O)c2cccc3cccc(c23)N1CCCN1CCN(c2ccc(F)cc2)CC1	.	-	.	.	?	21µM
SMILES	IL-1B inflam inh	TDP1 block	CtBP-E1A blk	Six1-Eya2 blk	TDP1 cell CPT	TDP1 cell noCPT
O=C(NC1CCN(S(=O)(=O)c2cccc(F)c2)CC1)c1ccc(F)cc1	-	.	-	-	-	-
COCCCn1c(=N)c(C(=O)NC2CCCC2)cc2c(=O)n3ccccc3nc21	.	.	.	.	-	-
COc1ccc(S(=O)(=O)N(CC(=O)NCc2ccncc2)c2ccc(C)cc2)cc1Br	-	-	-	-	-	-
CCCCCCc1c(O)nc(SCCN(C)C)[nH]c1=O	-	.	-	-	-	-
COc1ccc(CCCNC(=O)C2(C)Cc3c(-c4ccc(NC(C)=O)cc4)ccnc3O2)cc1 (stereo not drawn)	?	.	-	-	23µM	26µM
C=CCn1c(SCN2C(=O)c3ccccc3C2=O)nc2ccc(Cl)cc2c1=O	-	-	-	-	18µM	18µM
O=C(CSc1nnc(Cn2nnc3ccccc32)o1)N(Cc1ccc(F)cc1)c1ccccc1	-82	-	-	-	7.3µM	7.1µM
NC(=O)C1(N2CCCCC2)CCN(C(=S)Nc2ccc(F)cc2)CC1	-	-	-	-	-	-
Cc1cccc(N2C(=O)C3C4C=CC(C4)C3C2=O)c1 (stereo not drawn)	-	-	-	-	-	-
CCC(C)c1ccccc1N1CC(C(=O)N2CCN(c3ccccc3)CC2)CC1=O (stereo not drawn)	-	.	-	-	15µM	23µM
O=S(=O)(/N=C(/Nc1ccc(F)c(F)c1F)c1ccccc1)c1ccccc1	-	-	-	-	-	-
O=C(/C=C/c1cccc2ccccc12)c1ccncc1	-82.5	-	-	-	20.6µM	14.6µM
CCOc1ccccc1C(=O)Nc1ccc2nc(N3CCN(c4ncccn4)CC3)cc(C)c2c1	?	.	-	-	18µM	9.2µM
CCC1Sc2ccccc2N(CC(=O)NCc2ccccc2OC)C1=O (stereo not drawn)	-	-	-	-	-	-

Screening results as filed in PubChem.
